WRN helicase inh: WRN helicase (human) inhibition | Potency, µM (doses to about 114 µM), without a hit: top-dose activity change, negative = inhibition, hits mostly inhibitors | AID 651768 | Q14191 | 360,000 tested, 0.46% active | WRN helicase unwinding, fluorescent forked duplex, kinetic; further: nearly all actives have a fitted effect of over 55% in size
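Kinetic fluorescence helicase assay: unwinding of a quenched forked DNA duplex (100 nM final) with 2 mM ATP final raises red fluorescence (525/598 nm). Compounds sat 15 min at room temperature with 20 nM WRN beforehand.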
FEN1 inh: blocks human flap endonuclease 1; P39748; Recombinant FEN1 flap cleavage, fluorescence, 15 min; Potency, µM (doses to about 114 µM), without a hit: at the top dose activity change, negative = inhibition, hits mostly inhibitors; 390,000 tested, 0.35% active; further: nearly all actives have a fitted effect of over 65% in size
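Enzyme 10 nM, 15 min RT preincubation with compound; start with substrate 50 nM final; reads at 0 and 15 min; qHTS titration, four-parameter Hill fit.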
RECQ1 inh-1: blocks DNA unwinding by human RECQ1. RECQ1 DNA unwinding, red fluorescence kinetic read. AID 2549. P46063. Potency, µM (doses to about 57.3 µM), for the others: top-dose activity, negative = inhibition, most hits filed as inhibitors. 240,000 tested, 0.54% active;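 further: plate controls were vehicle for no effect and no enzyme for full effect; nearly all actives have a fitted effect of over 30% in size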
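RECQ1T1 50 nM; forked duplex (20 bp + 30-nt ss tails) 200 nM, ATP 2 mM final; pH 8.0, 2 mM MgCl2, 2.5 ug/ml poly(dI-dC); 15 min compound preincubation; discontinuous kinetic read over 2 h at RT.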
BLM inh: Bloom syndrome helicase (human) inhibition; P54132; recombinant BLM DNA unwinding, fluorescence dequenching; Potency, µM (highest dose often 56.1 µM), for inactives: at the highest dose activity change, negative = inhibition, usual class: inhibitors; 350,000 tested, 0.2% active; AID 2528;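 further: plate controls were vehicle for no effect and no enzyme for full effect; nearly all actives have a fitted effect of over 35% in size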
Target sequence (P54132 whole entry, looked up): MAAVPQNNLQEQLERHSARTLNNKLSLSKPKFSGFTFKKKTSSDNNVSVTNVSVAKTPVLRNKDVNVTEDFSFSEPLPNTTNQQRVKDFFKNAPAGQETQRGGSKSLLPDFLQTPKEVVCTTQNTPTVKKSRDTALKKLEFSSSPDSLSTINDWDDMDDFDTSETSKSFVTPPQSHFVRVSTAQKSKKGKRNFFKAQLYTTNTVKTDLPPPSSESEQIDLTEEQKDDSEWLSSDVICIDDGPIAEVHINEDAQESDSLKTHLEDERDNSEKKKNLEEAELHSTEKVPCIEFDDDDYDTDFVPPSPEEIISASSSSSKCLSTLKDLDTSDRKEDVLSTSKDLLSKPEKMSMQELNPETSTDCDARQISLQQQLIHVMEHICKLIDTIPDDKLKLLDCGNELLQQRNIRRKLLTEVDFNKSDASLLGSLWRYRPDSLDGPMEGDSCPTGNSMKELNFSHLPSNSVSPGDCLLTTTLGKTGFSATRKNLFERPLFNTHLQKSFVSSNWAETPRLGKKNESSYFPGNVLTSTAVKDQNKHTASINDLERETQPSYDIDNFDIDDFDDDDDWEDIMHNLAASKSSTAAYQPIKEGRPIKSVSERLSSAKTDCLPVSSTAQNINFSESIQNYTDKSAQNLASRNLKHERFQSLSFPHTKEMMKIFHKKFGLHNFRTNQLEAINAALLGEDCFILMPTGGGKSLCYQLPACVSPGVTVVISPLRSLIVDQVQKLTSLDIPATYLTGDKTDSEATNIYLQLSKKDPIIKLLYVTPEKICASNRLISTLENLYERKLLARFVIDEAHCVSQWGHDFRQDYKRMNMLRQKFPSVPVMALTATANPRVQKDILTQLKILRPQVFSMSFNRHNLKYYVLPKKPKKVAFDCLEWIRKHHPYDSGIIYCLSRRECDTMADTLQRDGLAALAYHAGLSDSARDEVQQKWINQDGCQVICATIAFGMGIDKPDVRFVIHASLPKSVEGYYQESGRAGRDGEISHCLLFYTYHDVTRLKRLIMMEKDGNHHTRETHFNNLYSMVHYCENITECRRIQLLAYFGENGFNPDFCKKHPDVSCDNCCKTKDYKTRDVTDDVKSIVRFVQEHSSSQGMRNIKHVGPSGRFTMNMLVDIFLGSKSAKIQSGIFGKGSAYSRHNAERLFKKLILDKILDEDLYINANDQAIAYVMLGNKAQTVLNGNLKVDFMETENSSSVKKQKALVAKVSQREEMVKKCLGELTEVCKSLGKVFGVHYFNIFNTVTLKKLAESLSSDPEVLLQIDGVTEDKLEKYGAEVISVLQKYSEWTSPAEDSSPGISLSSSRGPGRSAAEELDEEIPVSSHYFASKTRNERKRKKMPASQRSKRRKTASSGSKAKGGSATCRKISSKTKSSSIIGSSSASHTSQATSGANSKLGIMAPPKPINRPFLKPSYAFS
L3MBTL1 block: blocks human L3MBTL1; 230,000 tested, 0.66% active; Potency, µM (highest dose often 57.1 µM), for the others: at the highest dose activity, negative = inhibition, most hits filed as inhibitors; AID 485360; AlphaScreen L3MBTL1–H3K9me1 peptide binding; further: nearly all actives have a fitted effect of over 60% in size
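Read-out is AlphaScreen signal from streptavidin donor and nickel chelate acceptor beads (10 ug/mL final each) bridging L3MBTL1 (50 nM) and biotinylated K9-monomethylated H3(1-15) peptide (75 nM), after 30 min compound exposure at room temperature.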
RECQ1 conf: confirmation of human RECQ1 helicase inhibitors. RECQ1 helicase DNA unwinding, fluorescence. Potency, µM (series often up to 229 µM), without a hit: top-dose activity change, negative = inhibition, actives largely listed as inhibitors. shares compounds with RECQ1 inh-1. 610 tested, 28% active; further: nearly all actives have a fitted effect of over 45% in size
RECQ1 ADP FP: ADP displacement flagged in RECQ1 inhibitor counter-screen | Potency, µM (titrated, usually from 228 µM), for the others: top-dose activity change, negative = inhibition, usual class: inhibitors | ADP fluorescence polarization displacement counterscreen | AID 2711 | 530 tested, 27% active | shares compounds with RECQ1 inh-1; further: nearly all actives have a fitted effect of over 45% in size
RECQ1 inh-2: confirmation of human RECQ1 helicase inhibitors. shares compounds with RECQ1 inh-1. recombinant RECQ1 DNA unwinding, red fluorescence. Potency, µM (series often up to 119 µM), for inactives: at the highest dose activity, negative = inhibition, usual class: inhibitors. 1,100 tested, 15% active. AID 504841; further: nearly all actives have a fitted effect of over 50% in size
* hit, by the source's call; i = inactive; ? = inconclusive; . = no result shown; [ ] = another dose, or the depositor's remark. Only some compounds are listed: those with a hit (about 0.99% of all), similar ones and a draw of the others. The call rests on the fitted dose curve; in most records, active means well fitted curve in the direction sought with a large enough effect; inconclusive means small, poorly fitted or top-dose-only effect, or another doubt; inactive means no such curve, though single readings can be large; an effect the other way counts as inactive or inconclusive. Unless noted, on the % scale 0 is the no-effect control and ±100 the full control effect; potency means the concentration at half of the fitted maximal effect.

SMILES	WRN helicase inh	FEN1 inh	RECQ1 inh-1	BLM inh	L3MBTL1 block	RECQ1 inh-2	others
O=C1CC(=O)N(Cc2ccco2)C(=S)N1	10µM*	35.5µM*	11.2µM*	?	.	.	RECQ1 conf=15.8µM*;RECQ1 ADP FP=17.2%[91.9 µM]
CCOc1cccc2c1OC1(C)CC2NC(=O)N1c1cccc(C(=O)N2CCN(c3ccccn3)CC2)c1 (centres undefined)	8.8%	0.0%	.	0.6%	.	.
O=C(CCCN1C(=O)/C(=C\c2ccco2)SC1=S)Nc1ccc2ccccc2c1	-0.4%	-3.8%	-19.0%	-24.8%	-13.0%	.
COc1ccccc1/C=c1\sc2nc(-c3ccccc3OC)nn2c1=O	-5.3%	-0.2%	-8.6%	0.4%	-4.7%	.
O=C1CC(c2ccco2)CC(O)=C1C=Nc1ccccc1-c1ccccc1 (centres undefined)	-7.4%[57.1 µM]	-11.0%	-15.9%	-6.8%	.	.
CCOc1ccccc1NC(=O)c1ccc(OCC)c([N+](=O)[O-])c1	-16.2%	-0.7%	0.3%	-1.2%	11.0%	.
Cc1ccc(C(=O)C2=C(O)C(=O)N(Cc3ccccc3)C2c2cccnc2)o1 (centres undefined)	-5.4%	-14.7%	-1.4%	-1.5%	-2.8%	.
Cc1nnc(SCC(=O)N2N=C(c3ccc(Cl)cc3)CC2c2ccco2)[nH]c1=O (centres undefined)	?	?	31.6µM*	-9.8%	.	-29.9%
COC(=O)C1=C(C)N(c2ccc(C(=O)OC)cc2)C(=O)C1	0.0%	6.8%	-0.4%	-9.1%	-4.8%	.
COc1cc(OC)cc(C(=O)NNC(=O)c2ccc(S(=O)(=O)N3CC(C)OC(C)C3)cc2)c1 (centres undefined)	3.0%	-3.2%	0.3%	1.3%	.	.	RECQ1 conf=9.5%;RECQ1 ADP FP=-1.3%
Cc1cc(NC(=O)CCSc2ccccc2)ccc1Br	-2.2%	-19.1%	3.55µM*	-8.7%	22.9%	-13.0%
O=C(O)/C=C/c1cn(-c2ccccc2)nc1-c1cccc([N+](=O)[O-])c1	-1.5%	-5.2%	i	0.1%	1.5%	.
Cc1cccc(N2CCN(CC(=O)Nc3ccccc3[N+](=O)[O-])CC2)c1C	-20.6%	-2.4%	i	-7.1%	-12.6%	.
Cc1cc2cc(CNC(=O)c3cccc([N+](=O)[O-])c3)ccc2n1C	-5.6%	-7.9%	-1.0%	-9.2%	-6.1%	.
CCOC(=O)c1cc(-c2ccccc2)sc1NC(=O)CN1C(=O)NC(CC)(c2ccc(F)cc2)C1=O (centres undefined)	-0.8%	2.0%	31.6µM*	-8.5%	.	-21.4%
O=C(COc1c(Cl)cccc1Cl)NN1C(=O)CSC1=S	-12.0%[11.6 µM]	10.3%	?	-6.8%	-17.2%	-9.6%
c1ccc(Cn2nnc3c(N4CCCCCC4)ncnc32)cc1	-4.3%	-21.6%	?	1.1%	14.0%	-11.6%
c1ccc2nccnc2c1	.	-19.4%	.	.	.	.
COc1ccc(NC(=O)CN(C)S(=O)(=O)c2ccc3[nH]c4c(c3c2)CCCC4)cc1OC	.	?	.	-4.0%	.	.
O=C1CCCC2=C1C(c1cccs1)Nc1ccc3ncccc3c12 (centres undefined)	-1.9%	1.6%	-7.8%	-7.8%	0.7%	.
Cc1ccc(S(=O)(=O)N2[C@@H](c3ccc(F)cc3)C(C(=O)O)=CC[C@H]2c2ccc3c(c2)OCO3)cc1	6.0%	2.9%	.	.	6.0%	.
O=C(O)c1ccc2c(c1)C(=O)N(c1cccc(C(=O)/C=C/c3ccccc3)c1)C2=O	?	?	6.31µM*	-11.0%	10.5%	?	RECQ1 conf=?;RECQ1 ADP FP=2.9%[91.9 µM]
O=P1(O)Oc2c(c(-c3ccccc3)cc3ccccc23)-c2c(-c3ccccc3)cc3ccccc3c2O1	.	.	?	-4.9%	.	?
CS/C(=N\S(=O)(=O)c1cccs1)NC(=O)CSc1nc2ccccc2s1	?	?	?	-22.2%	-15.1%	?
Nc1c(C(=O)Nc2ccccc2F)sc2nc(-c3cccnc3)ccc12	-5.5%	0.6%	31.6µM*	-6.2%	.	-14.5%
SMILES	WRN helicase inh	FEN1 inh	RECQ1 inh-1	BLM inh	L3MBTL1 block	RECQ1 inh-2	others
CCOc1ccc(C(=O)Nc2cc(-c3nc4ccccc4[nH]3)ccc2Cl)cc1[N+](=O)[O-]	-12.6%	?	?	?	-2.1%	56.2µM*
Nc1ccc(-c2nc3ccc(-c4nc5ccc(N)cc5[nH]4)cc3[nH]2)cc1	.	35.5µM*	25.1µM*	14.1µM*	.	31.6µM*	RECQ1 conf=28.2µM*;RECQ1 ADP FP=28.2µM*
CC(=O)OC1CCC2(C)C(COc3ccc4ccc(=O)oc4c3)C(C)(O)CCC2C1(C)C (centres undefined)	-3.7%	3.6%	?	-10.6%	1.7%	-22.8%
COc1ccc(C)cc1-n1nnnc1SCC(=O)NC(=O)NCc1ccco1	-2.9%[11.6 µM]	1.9%	28.2µM*	?	?	-24.7%
CC(Sc1nnc(COc2ccc(Cl)cc2)n1Cc1ccccc1)C(=O)O (centres undefined)	-6.4%	2.7%	-0.7%	3.4%	4.8%	.	RECQ1 conf=17.3%;RECQ1 ADP FP=1.4%
C=C1c2cccc(O)c2C(O)=C2C(=O)[C@]3(O)C(O)=C(C(N)=O)C(=O)C(N(C)C)C3C(O)C12 (some centres undefined)	.	.	8.91µM*	-3.6%	.	-13.1%	RECQ1 conf=?;RECQ1 ADP FP=7.94µM*
CC1CN(S(=O)(=O)c2ccc(C(=O)Nc3ccc(S(=O)(=O)Nc4nccs4)cc3)cc2)CC(C)O1 (centres undefined)	-1.4%	-3.5%	6.6%	-3.4%	-12.7%	.	RECQ1 conf=-3.5%;RECQ1 ADP FP=6.7%
Cc1cc(C)c(NC(=O)CSc2nc3ccccc3c3nc(CCn4cncc4C)nn23)c(C)c1	.	-8.3%	.	3.8%	.	.
O=C1C=C(Nc2ccc(O)cc2)CC(c2ccco2)C1 (centres undefined)	-2.3%	9.2%	6.1%	-1.8%	?	.
COc1cccc(CNC(=O)c2ccc3c(=O)n4nc(Nc5ccccc5)sc4nc3c2)c1	.	1.2%	.	-6.0%	.	.
CC(C)C[C@H](NC(=O)OC(C)(C)C)C(=O)NCC1CCC(C(=O)N[C@@H](Cc2ccccc2)C(=O)O)CC1 (some centres undefined)	0.5%	19.8%	.	2.6%	.	.
O=C(NC1CC1)c1cc(OCC(F)(F)F)ccc1OCC(F)(F)F	1.5%	20.5%	i	0.1%	2.6%	.
Oc1ccc(Cl)cc1C1=Nc2ccccc2N=C(c2ccccc2)C1	.	13.1%	.	-1.9%	.	.
CC1CCN(S(=O)(=O)c2ccc3c(c2)CCN3C(=O)CCC(=O)O)CC1	2.6%	-3.6%	-0.8%	0.6%	4.6%	.	RECQ1 conf=3.5%;RECQ1 ADP FP=-1.4%
Cc1cc(C)c(S(=O)(=O)NCc2ccc3c(c2)cc(C)n3C)c(C)c1	?	?	?	-14.6%	-9.6%	56.2µM*

Assay outcomes as filed in PubChem BioAssay.
